According to the supplement of paper PMC10811239:

system: LEGO organoid PT (PTEN-/-; TP53-/-); experiment: bioluminescence (viable cell) signal fold change after vs before treatment, normalised to DMSO (ratio); higher = more tumour cell growth / less inhibition; conditions: 10 µM; treatment time 6 days
Experimental: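 Luc2-labelled iPSC-derived glioblastoma-like organoids (LEGOs, genotypes PT = PTEN-/-;TP53-/-, PTCC = plus CDKN2A/B-/-, PTN = plus NF1-/-) were treated with 10 uM drug for 6 days (applied every other day) at 37 C. Bioluminescence imaging was done before treatment and 2 days after the last dose. BLI signals were normalised to the DMSO control on the same day and then to the pre-treatment signal (N=3).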

Row | Compound | bioluminescence
1 | Cl.CN(C)CC\C=C1\c2ccccc2C=Cc2ccccc12 [Cyclobenzaprine hydrochloride] | 0.825
2 | CC(=O)OCC(=O)[C@@]1(O)CC[C@H]2[C@@H]3CCC4=CC(=O)C=C[C@]4(C)[C@H]3[C@@H](O)C[C@@]21C [Prednisolone-21-acetate] | 0.578
3 | C#Cc1cccc(Nc2ncnc3cc(OCCOC)c(OCCOC)cc23)c1.Cl [Erlotinib hydrochloride] | 1.53
4 | O=C(CCCN1CC=C(n2c(=O)[nH]c3ccccc32)CC1)c1ccc(F)cc1 [Droperidol] | 1.37
5 | COc1ccc([C@@H]2CC(=O)c3c(O)cc(O[C@@H]4O[C@H](CO[C@@H]5O[C@@H](C)[C@H](O)[C@@H](O)[C@H]5O)[C@@H](O)[C@H](O)[C@H]4O)cc3O2)cc1O [Hesperidin] | 1.16
6 | CCc1nc(N)nc(N)c1-c1ccc(Cl)cc1 [Pyrimethamine] | 0.65
7 | CCc1cccc2c3c([nH]c12)C(CC)(CC(=O)O)OCC3 (configuration not stated) [Etodolac] | 1
8 | Cl.Clc1cccc(Cl)c1NC1=NCCN1 [Clonidine hydrochloride] | 1.1
9 | NS(=O)(=O)Cc1noc2ccccc12 [Zonisamide] | 0.521
10 | CCN(CC)CC(=O)Nc1c(C)cccc1C [Xylocaine] | 1.02
11 | CCCOc1ccc(S(=O)(=O)NCCC2CCCN2C)cc1-c1nc2c(CCC)nn(C)c2c(=O)[nH]1 (configuration not stated) [Udenafil] | 1.36
12 | Cc1nc2c([nH]1)CCN(C(=O)c1ccc(NC(=O)c3ccccc3-c3ccccc3)cc1)c1ccccc1-2.Cl [Conivaptan hydrochloride] | 0.674
